Data as given in PubChem BioAssay (NCI).
This is part of a sample that, as a whole, favours compounds with a hit. Of some 83,000 tested, about 20% had one in any assay.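 Cells were grown in 96-well plates and exposed to the test compound at a single concentration for 48 hours; results are reported as percent growth, with values below 10 considered active.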 A number with no mark means an inactive call. Activity calls are given as the source filed them.

Key:
Test in all cases: NCI-60 one-dose screen, 48 h (100 = growth as untreated, 0 = no growth, -100 = all killed)
Settings in all cases: 10 µM
[1] = test system: NCI-H23 lung
[2] = test system: NCI-H226 lung
[3] = test system: NCI-H322M lung
[4] = test system: HOP-62 NSCLC
[5] = test system: NCI-H460 lung
[6] = test system: HOP-92 NSCLC
[7] = test system: NCI-H522 lung
[8] = test system: A549/ATCC NSCLC
[9] = test system: 786-0 renal
[10] = test system: COLO 205 colon
[11] = test system: DU-145 prostate
[12] = test system: MALME-3M melanoma
[13] = test system: MDA-MB-231 breast
[14] = test system: RXF 393 renal
[15] = test system: SF-268 CNS
[16] = test system: SF-295 CNS
[17] = test system: SF-539 CNS
[18] = test system: UACC-257 melanoma
[19] = test system: M14 melanoma
[20] = test system: K-562 leukemia

Row | SMILES | growth [1] | growth [2] | growth [3] | growth [4] | growth [5] | growth [6] | growth [7] | growth [8] | growth [9] | growth [10] | growth [11] | growth [12] | growth [13] | growth [14] | growth [15] | growth [16] | growth [17] | growth [18] | growth [19] | growth [20] [%]
1 | CC[C@@]1(O)C(=O)OCc2c1cc1n(c2=O)Cc2c-1nc1cc(F)c(C)c3c1c2[C@@H](N)CC3 | -57.4% (active) | -54.1% (active) | 0.642% (active) | -31.7% (active) | -4.63% (active) | 15.1% | -53.9% (active) | -57.9% (active) | 5.22% (active) | -81.6% (active) | 6.82% (active) | -55.8% (active) | 10.8% | -77.2% (active) | 6.53% (active) | -0.789% (active) | -74.9% (active) | -59.6% (active) | -20.8% (active) | 
2 | CNC(=O)c1cccc(N2CCc3c2ccc(NC(=O)Nc2ccc(N4CCN(C)CC4)c(C(F)(F)F)c2)c3F)c1 | -85.6% (active) | 104% | -92% (active) | -80% (active) | -81% (active) | -83% (active) | -91.7% (active) | -86% (active) | -95.6% (active) | 92.7% | -76.2% (active) | -96.3% (active) | -94.8% (active) | -85.3% (active) | -62.7% (active) | -97.2% (active) | -100% (active) | -35% (active) | -93.3% (active) | 
3 | O=S(=O)(c1ccc(Cl)cc1)c1nc(-c2ccccc2)oc1S(=O)(=O)c1ccc(Cl)cc1 | 78.9% | 87.5% | 101% | 91.3% | 98% | 85.7% | 88.1% | 94.2% | 94.9% | 102% | 97.2% | 91.8% | 76.9% | 7.97% (active) | 97.7% | 92.9% | 84.8% | 85.5% | 90.8% | 
4 | NC1=NC(c2ccccc2Cl)N=C(Nc2nn[nH]n2)N1 (configuration not stated) | 106% | 105% | 111% | 108% | 108% | 95.3% | 102% | 103% | 103% | 116% | 106% | 101% |  | 113% | 101% | 101% | 103% | 106% | 106% | 100
5 | CN(C)c1cccc2c(S(=O)(=O)Nc3cccc(-c4csc(NC(=O)CCCCCN5CCN(c6cc7c(cc6F)C(=O)N(C6CCC(=O)NC6=O)C7=O)CC5)n4)c3)cccc12 (configuration not stated) | 60.2% | 72.7% | 106% | 88.5% | 91.4% | 56.6% | 85.6% | 90.3% | 86.1% | 104% | 97.2% | 87.1% | 98% | 89.7% | 91.4% | 91.8% | 78.5% | 82% | 97.3% | 
6 | CCOC(=O)C1=C(N)N(c2ccc(Cl)cc2)C2=C(C(=O)CC(C)(C)C2)C1c1ccc(N2CCOCC2)cc1 (configuration not stated) | 105% | 93.6% | 95.4% | 118% | 94% | 92.9% | 89.3% | 90% | 89.4% | 99.8% | 99% | 93.9% | 87.3% | 98.6% | 89.7% | 89.3% | 100% | 106% | 103% | 
7 | CC1(C)CC[C@]2(C(=O)NCCCNCCCCNCCCN)CC[C@]3(C)C(=CC[C@@H]4[C@@]5(C)Cc6c([nH]c7ccccc67)C(C)(C)[C@@H]5CC[C@]43C)[C@H]2C1 | 83.7% | 71.8% | 101% | 85% | 96.5% | 60.5% | 79.6% | 86.5% | 89.1% | 115% | 96.3% | 85.3% | -7.91% (active) | 78.1% | 113% | 98.5% | 90.7% | 95.9% | 59.7% | 
8 | CN1CCN(c2ccc(Nc3nc(NCCCNC(=O)C4CCCCC4)c4sccc4n3)cc2)CC1 | 60.3% | 81.6% | 70% | 72.4% | 52.9% | 25.4% | 79.4% | 59.5% | 3.18% (active) | 68.8% | 67.5% | -97.1% (active) | 39% | -36% (active) | 62.2% | 38.4% | -77.9% (active) | -30.7% (active) | -8.5% (active) | 
